# According to publication PMC7862700, “An all-to-all approach to the identification of sequence-specific readers for epigenetic DNA modifications on cytosine”:
# Columns and labels:
# Test in all cases: DAPPL (digital affinity profiling via proximity ligation, sequencing); 10 mM Tris-HCl pH 7.5, 50 mM NaCl, 1 mM DTT, 4% glycerol, room temperature, 30 min; GST-TFs on glutathione beads, 16-mer random dsDNA library, 0.1% formaldehyde crosslink after washing; high values mean tight binding
# [1] = molecular target: T1, FEV (Homo sapiens, UniProt Q99581 1-238); conditions: protein: recombinant; tags: N-terminal GST; dsDNA, one strand shown
# T1 sequence: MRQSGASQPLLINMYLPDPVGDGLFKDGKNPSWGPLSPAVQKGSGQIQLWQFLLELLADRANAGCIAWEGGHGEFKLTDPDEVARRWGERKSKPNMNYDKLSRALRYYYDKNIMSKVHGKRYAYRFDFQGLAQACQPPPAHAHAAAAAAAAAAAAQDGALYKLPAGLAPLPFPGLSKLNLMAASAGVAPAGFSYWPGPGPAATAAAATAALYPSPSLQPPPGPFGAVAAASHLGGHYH
# Procedure, shortened: (§1)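 Beads coated with glutathione captured GST-fused human transcription factors that had been expressed in yeast, and the factors were then given DNA barcodes and pooled with a tag-only sample. The pools were incubated with 200 nmole of a random double-stranded 16-mer DNA library in Tris/NaCl/DTT/glycerol buffer for 30 min at room temperature, washed, crosslinked with 0.1% formaldehyde and proximity-ligated with BsaI/T4 ligase at 37 °C for 1 h. PCR amplification and Illumina NextSeq500 sequencing came last. Binding signal is each hexamer's read frequency for a factor divided by its frequency for the tag-only sample.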
# [2] = molecular target: ETV5 (Homo sapiens, UniProt P41161 1-510); conditions: protein: recombinant; tags: N-terminal GST; dsDNA, one strand shown
# Procedure, shortened: as §1
# [3] = molecular target: HSF1 (Homo sapiens, UniProt Q00613 1-529); conditions: protein: recombinant; tags: N-terminal GST; chain copies: 3; dsDNA, one strand shown
# Procedure, shortened: as §1
# [4] = molecular target: T2, SPIC (Homo sapiens, UniProt Q8N5J4 1-248); conditions: protein: recombinant; tags: N-terminal GST; dsDNA, one strand shown
# T2 sequence: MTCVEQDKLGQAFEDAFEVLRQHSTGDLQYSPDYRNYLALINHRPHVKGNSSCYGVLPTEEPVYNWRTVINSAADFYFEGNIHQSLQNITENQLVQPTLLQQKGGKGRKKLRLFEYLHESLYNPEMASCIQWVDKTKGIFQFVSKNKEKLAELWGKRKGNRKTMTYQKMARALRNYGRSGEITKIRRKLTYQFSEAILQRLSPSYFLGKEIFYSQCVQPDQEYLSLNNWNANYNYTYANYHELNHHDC
# Procedure, shortened: as §1
# [5] = molecular target: ELF4 (Homo sapiens, UniProt Q99607 1-663); conditions: protein: recombinant; tags: N-terminal GST; dsDNA, one strand shown
# Procedure, shortened: as §1
# [6] = molecular target: T3, ELK4 (Homo sapiens, UniProt P28324-2 1-405); conditions: protein: recombinant; tags: N-terminal GST; dsDNA, one strand shown
# T3 sequence: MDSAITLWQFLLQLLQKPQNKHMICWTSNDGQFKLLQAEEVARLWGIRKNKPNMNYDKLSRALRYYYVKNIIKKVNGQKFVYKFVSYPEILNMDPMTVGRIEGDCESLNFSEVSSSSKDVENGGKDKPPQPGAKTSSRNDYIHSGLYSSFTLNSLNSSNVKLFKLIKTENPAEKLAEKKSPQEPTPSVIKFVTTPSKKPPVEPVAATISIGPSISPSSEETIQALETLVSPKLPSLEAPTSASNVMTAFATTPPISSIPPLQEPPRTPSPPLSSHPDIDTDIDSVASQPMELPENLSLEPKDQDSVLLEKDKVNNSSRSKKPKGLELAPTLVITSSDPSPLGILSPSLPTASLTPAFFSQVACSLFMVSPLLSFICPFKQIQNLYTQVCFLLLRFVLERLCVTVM
# Procedure, shortened: as §1
# [7] = molecular target: T4, ETV2 (Homo sapiens, UniProt O00321 1-342); conditions: protein: recombinant; tags: N-terminal GST; dsDNA, one strand shown
# T4 sequence: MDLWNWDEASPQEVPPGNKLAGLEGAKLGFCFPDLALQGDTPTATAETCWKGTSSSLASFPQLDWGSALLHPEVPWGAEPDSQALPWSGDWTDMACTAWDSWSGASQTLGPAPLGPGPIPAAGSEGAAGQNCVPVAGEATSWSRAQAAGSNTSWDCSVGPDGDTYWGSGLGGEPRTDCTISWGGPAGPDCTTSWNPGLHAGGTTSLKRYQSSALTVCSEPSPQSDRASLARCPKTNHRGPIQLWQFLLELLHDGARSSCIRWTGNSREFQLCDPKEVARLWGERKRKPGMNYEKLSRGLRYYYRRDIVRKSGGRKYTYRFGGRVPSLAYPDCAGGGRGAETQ
# Procedure, shortened: as §1
# [8] = molecular target: T5, ELF3 (Homo sapiens, UniProt P78545 1-371); conditions: protein: recombinant; tags: N-terminal GST; dsDNA, one strand shown
# T5 sequence: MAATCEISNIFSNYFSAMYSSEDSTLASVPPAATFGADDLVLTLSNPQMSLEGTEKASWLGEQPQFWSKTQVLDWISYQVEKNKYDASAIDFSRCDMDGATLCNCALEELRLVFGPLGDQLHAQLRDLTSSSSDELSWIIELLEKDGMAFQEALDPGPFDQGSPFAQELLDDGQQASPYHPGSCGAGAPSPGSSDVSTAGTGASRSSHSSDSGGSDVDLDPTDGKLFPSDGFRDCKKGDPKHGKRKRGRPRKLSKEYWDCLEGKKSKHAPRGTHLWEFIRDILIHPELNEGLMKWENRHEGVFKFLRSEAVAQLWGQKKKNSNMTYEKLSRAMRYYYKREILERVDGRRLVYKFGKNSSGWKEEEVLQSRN
# Procedure, shortened: as §1
# [9] = molecular target: CRX (Homo sapiens, UniProt O43186 1-299); conditions: protein: recombinant; tags: N-terminal GST; dsDNA, one strand shown
# Procedure, shortened: as §1
# [10] = molecular target: ETV1 (Homo sapiens, UniProt P50549 1-477); conditions: protein: recombinant; tags: N-terminal GST; dsDNA, one strand shown
# Procedure, shortened: as §1
# [11] = molecular target: T6, ERF (Homo sapiens, UniProt P50548 1-548); conditions: protein: recombinant; tags: N-terminal GST; dsDNA, one strand shown
# T6 sequence: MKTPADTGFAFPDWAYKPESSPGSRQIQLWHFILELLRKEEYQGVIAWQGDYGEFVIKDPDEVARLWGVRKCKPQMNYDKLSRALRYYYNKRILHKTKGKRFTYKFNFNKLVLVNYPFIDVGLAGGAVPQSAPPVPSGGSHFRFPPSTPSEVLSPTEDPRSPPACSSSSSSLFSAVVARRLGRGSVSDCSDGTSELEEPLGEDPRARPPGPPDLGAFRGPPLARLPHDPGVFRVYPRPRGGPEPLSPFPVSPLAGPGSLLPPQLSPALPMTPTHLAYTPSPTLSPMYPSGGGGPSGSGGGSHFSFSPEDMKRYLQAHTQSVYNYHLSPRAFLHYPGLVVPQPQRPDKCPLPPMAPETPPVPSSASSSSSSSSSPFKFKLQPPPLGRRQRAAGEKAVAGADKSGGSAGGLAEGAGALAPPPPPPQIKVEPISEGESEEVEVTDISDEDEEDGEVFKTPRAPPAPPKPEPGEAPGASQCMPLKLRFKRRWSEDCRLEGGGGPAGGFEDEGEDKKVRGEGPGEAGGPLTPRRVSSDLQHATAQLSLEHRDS
# Procedure, shortened: as §1
# [12] = molecular target: T7, ETV3L (Homo sapiens, UniProt Q6ZN32 1-361); conditions: protein: recombinant; tags: N-terminal GST; dsDNA, one strand shown
# T7 sequence: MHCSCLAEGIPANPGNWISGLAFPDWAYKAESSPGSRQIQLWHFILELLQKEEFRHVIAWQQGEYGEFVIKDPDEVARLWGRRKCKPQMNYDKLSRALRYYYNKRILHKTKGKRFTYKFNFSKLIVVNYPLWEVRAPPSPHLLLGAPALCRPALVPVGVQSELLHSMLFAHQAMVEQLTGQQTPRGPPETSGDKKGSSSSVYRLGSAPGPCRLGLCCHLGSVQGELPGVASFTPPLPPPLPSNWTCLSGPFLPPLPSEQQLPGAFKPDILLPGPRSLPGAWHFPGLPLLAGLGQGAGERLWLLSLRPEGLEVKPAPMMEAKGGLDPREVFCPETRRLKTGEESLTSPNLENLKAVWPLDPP
# Procedure, shortened: as §1
# [13] = molecular target: T8, ETS2 (Homo sapiens, UniProt P15036 1-469); conditions: protein: recombinant; tags: N-terminal GST; dsDNA, one strand shown
# T8 sequence: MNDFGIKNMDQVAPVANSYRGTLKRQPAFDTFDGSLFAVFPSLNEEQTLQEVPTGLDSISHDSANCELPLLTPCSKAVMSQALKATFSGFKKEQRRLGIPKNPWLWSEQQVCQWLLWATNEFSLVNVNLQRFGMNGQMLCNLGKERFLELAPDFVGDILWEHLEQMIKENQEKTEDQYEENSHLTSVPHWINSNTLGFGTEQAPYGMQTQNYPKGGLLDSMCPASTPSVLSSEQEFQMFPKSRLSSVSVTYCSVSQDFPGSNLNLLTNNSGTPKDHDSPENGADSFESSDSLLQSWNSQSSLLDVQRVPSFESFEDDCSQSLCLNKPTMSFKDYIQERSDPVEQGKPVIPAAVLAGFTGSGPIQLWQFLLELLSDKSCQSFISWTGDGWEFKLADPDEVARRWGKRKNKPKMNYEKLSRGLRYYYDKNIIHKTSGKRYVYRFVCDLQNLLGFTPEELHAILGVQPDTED
# Procedure, shortened: as §1
# [14] = molecular target: T9, SPDEF (Homo sapiens, UniProt O95238 1-335); conditions: protein: recombinant; tags: N-terminal GST; dsDNA, one strand shown
# T9 sequence: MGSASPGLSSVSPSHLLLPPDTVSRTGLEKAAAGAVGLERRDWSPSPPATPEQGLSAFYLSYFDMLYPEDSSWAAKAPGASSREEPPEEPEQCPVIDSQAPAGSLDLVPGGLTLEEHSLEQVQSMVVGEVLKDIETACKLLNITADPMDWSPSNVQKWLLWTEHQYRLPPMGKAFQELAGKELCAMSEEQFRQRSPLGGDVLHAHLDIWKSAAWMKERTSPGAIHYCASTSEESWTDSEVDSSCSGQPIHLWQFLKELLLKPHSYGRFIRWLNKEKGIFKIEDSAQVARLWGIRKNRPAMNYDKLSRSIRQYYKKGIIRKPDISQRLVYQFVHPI
# Procedure, shortened: as §1
# [15] = molecular target: T10, ETV7 (Homo sapiens, UniProt Q9Y603 1-341); conditions: protein: recombinant; tags: N-terminal GST; dsDNA, one strand shown
# T10 sequence: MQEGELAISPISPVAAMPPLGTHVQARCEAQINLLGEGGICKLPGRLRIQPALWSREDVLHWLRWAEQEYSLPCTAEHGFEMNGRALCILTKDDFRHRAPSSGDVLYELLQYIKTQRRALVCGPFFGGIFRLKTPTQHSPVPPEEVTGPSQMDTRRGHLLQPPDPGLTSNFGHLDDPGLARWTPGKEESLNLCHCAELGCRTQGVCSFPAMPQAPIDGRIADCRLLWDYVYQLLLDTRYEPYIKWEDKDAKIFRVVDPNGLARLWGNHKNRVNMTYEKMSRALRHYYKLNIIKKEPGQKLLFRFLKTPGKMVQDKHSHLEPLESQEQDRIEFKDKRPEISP
# Procedure, shortened: as §1
# [16] = molecular target: T11, ELF5 (Homo sapiens, UniProt Q9UKW6-2 1-255); conditions: protein: recombinant; tags: N-terminal GST; dsDNA, one strand shown
# T11 sequence: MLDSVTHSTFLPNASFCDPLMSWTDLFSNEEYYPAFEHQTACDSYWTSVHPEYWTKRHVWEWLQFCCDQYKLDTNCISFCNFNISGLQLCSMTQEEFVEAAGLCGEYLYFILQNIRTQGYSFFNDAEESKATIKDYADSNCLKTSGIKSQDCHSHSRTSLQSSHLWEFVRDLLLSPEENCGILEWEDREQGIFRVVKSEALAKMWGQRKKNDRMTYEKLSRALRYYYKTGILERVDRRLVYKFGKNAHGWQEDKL
# Procedure, shortened: as §1
# [17] = molecular target: T12, ETV3 (Homo sapiens, UniProt P41162-2 1-143); conditions: protein: recombinant; tags: N-terminal GST; dsDNA, one strand shown
# T12 sequence: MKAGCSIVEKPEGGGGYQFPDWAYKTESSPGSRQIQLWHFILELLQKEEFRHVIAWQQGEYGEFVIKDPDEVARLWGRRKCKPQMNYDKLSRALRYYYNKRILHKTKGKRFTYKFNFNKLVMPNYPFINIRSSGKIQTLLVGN
# Procedure, shortened: as §1
# [18] = molecular target: ETV6 (Homo sapiens, UniProt P41212 1-452); conditions: protein: recombinant; tags: N-terminal GST; dsDNA, one strand shown
# Procedure, shortened: as §1
# Sequence of ETV6 (P41212 whole entry): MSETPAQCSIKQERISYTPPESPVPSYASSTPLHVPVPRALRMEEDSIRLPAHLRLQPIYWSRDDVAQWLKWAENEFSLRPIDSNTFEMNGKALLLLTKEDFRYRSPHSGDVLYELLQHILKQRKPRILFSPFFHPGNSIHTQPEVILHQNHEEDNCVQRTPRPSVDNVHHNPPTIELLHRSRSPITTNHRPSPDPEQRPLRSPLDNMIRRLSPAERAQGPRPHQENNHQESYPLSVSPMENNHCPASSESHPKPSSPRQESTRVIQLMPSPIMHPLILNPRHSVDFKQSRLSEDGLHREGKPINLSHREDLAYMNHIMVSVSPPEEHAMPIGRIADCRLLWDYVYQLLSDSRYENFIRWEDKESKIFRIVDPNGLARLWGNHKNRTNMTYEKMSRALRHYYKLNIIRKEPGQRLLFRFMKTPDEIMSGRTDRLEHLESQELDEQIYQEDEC
# Sequence of ETV5 (P41161 whole entry): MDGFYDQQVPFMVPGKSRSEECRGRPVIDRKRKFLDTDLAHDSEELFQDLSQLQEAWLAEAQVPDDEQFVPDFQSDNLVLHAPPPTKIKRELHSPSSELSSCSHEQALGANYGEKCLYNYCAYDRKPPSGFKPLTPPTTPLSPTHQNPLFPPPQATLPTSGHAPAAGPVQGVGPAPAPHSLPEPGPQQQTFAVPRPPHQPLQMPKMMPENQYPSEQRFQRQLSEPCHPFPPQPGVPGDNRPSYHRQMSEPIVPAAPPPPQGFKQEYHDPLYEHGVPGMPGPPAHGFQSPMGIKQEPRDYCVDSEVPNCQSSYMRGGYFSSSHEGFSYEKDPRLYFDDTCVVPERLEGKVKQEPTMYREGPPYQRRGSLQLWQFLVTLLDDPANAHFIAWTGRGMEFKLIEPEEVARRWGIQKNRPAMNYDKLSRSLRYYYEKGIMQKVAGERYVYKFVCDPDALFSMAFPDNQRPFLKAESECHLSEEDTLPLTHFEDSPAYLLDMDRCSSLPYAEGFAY
# Sequence of ETV1 (P50549 whole entry): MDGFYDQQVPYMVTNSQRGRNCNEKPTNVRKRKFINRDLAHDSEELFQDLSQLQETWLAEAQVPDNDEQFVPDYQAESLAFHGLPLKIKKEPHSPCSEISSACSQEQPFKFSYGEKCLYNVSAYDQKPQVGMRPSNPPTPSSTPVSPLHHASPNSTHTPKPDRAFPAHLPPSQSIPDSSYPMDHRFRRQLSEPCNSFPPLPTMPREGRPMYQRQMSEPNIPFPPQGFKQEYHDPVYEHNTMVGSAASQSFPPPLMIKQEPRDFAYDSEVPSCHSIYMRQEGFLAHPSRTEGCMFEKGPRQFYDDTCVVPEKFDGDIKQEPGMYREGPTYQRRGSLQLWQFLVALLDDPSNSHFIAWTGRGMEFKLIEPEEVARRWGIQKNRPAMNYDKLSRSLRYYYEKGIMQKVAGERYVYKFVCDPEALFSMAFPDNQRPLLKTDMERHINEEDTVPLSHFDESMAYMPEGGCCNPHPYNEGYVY
# Sequence of HSF1 (Q00613 whole entry): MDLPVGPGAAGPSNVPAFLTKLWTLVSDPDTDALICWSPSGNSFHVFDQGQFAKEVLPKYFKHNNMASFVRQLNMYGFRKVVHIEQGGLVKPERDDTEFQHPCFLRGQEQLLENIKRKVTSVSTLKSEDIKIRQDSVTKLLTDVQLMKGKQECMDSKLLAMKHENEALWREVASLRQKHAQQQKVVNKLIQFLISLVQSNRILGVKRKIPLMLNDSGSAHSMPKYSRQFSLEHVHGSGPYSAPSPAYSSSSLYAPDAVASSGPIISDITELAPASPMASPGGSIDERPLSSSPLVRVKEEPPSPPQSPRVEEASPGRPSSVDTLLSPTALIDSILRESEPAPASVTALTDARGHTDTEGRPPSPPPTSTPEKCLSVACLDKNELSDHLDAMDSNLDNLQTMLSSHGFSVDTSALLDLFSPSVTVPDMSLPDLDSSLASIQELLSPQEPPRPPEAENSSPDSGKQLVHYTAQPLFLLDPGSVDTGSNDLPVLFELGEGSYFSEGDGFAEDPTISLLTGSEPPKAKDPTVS
# Sequence of ELF4 (Q99607 whole entry): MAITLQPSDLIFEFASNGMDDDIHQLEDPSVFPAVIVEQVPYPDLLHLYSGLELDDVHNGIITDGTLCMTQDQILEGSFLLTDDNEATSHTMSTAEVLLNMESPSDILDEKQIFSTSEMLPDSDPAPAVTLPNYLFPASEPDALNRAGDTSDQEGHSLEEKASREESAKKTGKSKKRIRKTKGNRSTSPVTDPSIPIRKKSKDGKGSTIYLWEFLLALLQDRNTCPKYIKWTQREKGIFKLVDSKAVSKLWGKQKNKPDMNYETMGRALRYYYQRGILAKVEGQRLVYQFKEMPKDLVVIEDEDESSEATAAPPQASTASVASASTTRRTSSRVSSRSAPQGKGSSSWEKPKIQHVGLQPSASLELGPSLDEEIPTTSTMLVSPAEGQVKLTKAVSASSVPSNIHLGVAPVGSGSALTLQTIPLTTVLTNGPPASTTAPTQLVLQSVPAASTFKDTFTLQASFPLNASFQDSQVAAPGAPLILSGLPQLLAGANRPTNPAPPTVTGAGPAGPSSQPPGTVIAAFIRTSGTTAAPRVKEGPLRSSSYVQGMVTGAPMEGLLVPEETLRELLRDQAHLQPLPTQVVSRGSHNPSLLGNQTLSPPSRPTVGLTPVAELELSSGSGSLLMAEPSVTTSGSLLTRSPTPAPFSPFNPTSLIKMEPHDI
# Sequence of CRX (O43186 whole entry): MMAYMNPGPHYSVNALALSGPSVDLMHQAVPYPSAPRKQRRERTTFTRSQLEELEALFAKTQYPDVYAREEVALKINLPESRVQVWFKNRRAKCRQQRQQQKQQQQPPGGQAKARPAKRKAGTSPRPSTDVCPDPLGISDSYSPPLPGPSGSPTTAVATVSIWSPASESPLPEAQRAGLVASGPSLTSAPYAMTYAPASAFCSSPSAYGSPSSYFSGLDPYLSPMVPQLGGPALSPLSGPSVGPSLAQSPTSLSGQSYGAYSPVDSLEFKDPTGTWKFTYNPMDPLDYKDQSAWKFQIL
sequence,measurement,setting,value
AAGTTT,binding signal,[1],"1.35 fold enrichment (6-mer frequency, TF over GST control)"
same,binding signal,[2],"1.37 fold enrichment (6-mer frequency, TF over GST control)"
same,binding signal,[3],"1.5 fold enrichment (6-mer frequency, TF over GST control)"
same,binding signal,[4],"1.29 fold enrichment (6-mer frequency, TF over GST control)"
same,binding signal,[5],"1.39 fold enrichment (6-mer frequency, TF over GST control)"
same,binding signal,[6],"1.27 fold enrichment (6-mer frequency, TF over GST control)"
same,binding signal,[7],"1.44 fold enrichment (6-mer frequency, TF over GST control)"
same,binding signal,[8],"1.35 fold enrichment (6-mer frequency, TF over GST control)"
same,binding signal,[9],"1.38 fold enrichment (6-mer frequency, TF over GST control)"
same,binding signal,[10],"1.51 fold enrichment (6-mer frequency, TF over GST control)"
same,binding signal,[11],"1.39 fold enrichment (6-mer frequency, TF over GST control)"
same,binding signal,[12],"1.46 fold enrichment (6-mer frequency, TF over GST control)"
same,binding signal,[13],"1.39 fold enrichment (6-mer frequency, TF over GST control)"
same,binding signal,[14],"1.37 fold enrichment (6-mer frequency, TF over GST control)"
same,binding signal,[15],"1.37 fold enrichment (6-mer frequency, TF over GST control)"
same,binding signal,[16],"1.55 fold enrichment (6-mer frequency, TF over GST control)"
same,binding signal,[17],"1.53 fold enrichment (6-mer frequency, TF over GST control)"
same,binding signal,[18],"1.55 fold enrichment (6-mer frequency, TF over GST control)"
